Source: PMC5540273 (PLoS ONE, 2017)

How the values were obtained:
Conditions in all cases: concentration: 1 μM, replicates: in singlicate; n = 1
[1] = tested on: GRK1
[2] = tested on: T1, GRK2
T1 construct: gene ADRBK1

[3] = tested on: T2, GRK3
T2 construct: gene ADRBK2

[4] = tested on: GRK4
[5] = tested on: GRK7
[6] = tested on: GSK3A
[7] = tested on: GSK3B
[8] = tested on: T3, HASPIN
T3 construct: gene GSG2

[9] = tested on: HCK
[10] = tested on: HIPK1
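Note: KINOMEscan kinase panel screen.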

Row | Structure (SMILES) | %Inh [1] | %Inh [2] | %Inh [3] | %Inh [4] | %Inh [5] | %Inh [6] | %Inh [7] | %Inh [8] | %Inh [9] | %Inh [10]
1 | Cc1ccc(NC(=O)c2cccc(C#N)c2)cc1-c1ccc(C(=O)Nc2ccncc2)cc1 [GSK1398463] | 0% | 0% | 20% | 11% | 0% | 20% | 9% | 0% | 37% | 0%
2 | Nc1nc(-c2ccc3c(N)n[nH]c3c2)cc(N2CCC[C@@H](C(=O)Nc3ccccc3)C2)n1.O=C(O)C(F)(F)F.O=C(O)C(F)(F)F [GSK2288359] | 0% | 0% | 0% | 27% | 0% | 20% | 14% | 0% | 0% | 0%
3 | CSc1nn2c(=O)cc(N3CCOCC3)nc2n1Cc1cccc(Cl)c1Cl [GSK2347225] | 20% | 0% | 0% | 17% | 0% | 16% | 8% | 0% | 0% | 11%
4 | CS(=O)(=O)CCNCc1nc(-c2ccc3ncnc(Nc4ccc(OCc5cccc(F)c5)c(Cl)c4)c3c2)cs1.Cl [GW583340] | 0% | 0% | 28% | 0% | 0% | 0% | 1% | 0% | 0% | 0%
